Measurements published in PubChem BioAssay (NCI).
About 83,000 compounds went through this panel and 20% of them were active in at least one assay; those are over-represented in the sample as a whole.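 Interpretation: 100, growth as untreated; towards 0, rising growth inhibition; 0, no net growth; 0 to -100, cell death. Compounds scoring below 10 were considered active.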 Unmarked numbers belong to inactive results. Calls of active or inactive are those of the source.

Experiments:
Assay in all cases: NCI-60 one-dose screen, 48 h (100 = growth as untreated, 0 = no growth, -100 = all killed)
Details in all cases: 10 µM unless noted
[1] = test system: SK-MEL-2 melanoma
[2] = test system: EKVX NSCLC
[3] = test system: SN12C renal
[4] = test system: UO-31 renal
[5] = test system: TK-10 renal
[6] = test system: ACHN renal
[7] = test system: CAKI-1 renal
[8] = test system: A498 renal
[9] = test system: MOLT-4 leukemia
[10] = test system: SR leukemia
[11] = test system: RPMI-8226 leukemia
[12] = test system: OVCAR-8 ovarian
[13] = test system: OVCAR-5 ovarian
[14] = test system: OVCAR-4 ovarian
[15] = test system: SK-OV-3 ovarian
[16] = test system: IGROV1 ovarian
[17] = test system: OVCAR-3 ovarian
[18] = test system: HS 578T breast
[19] = test system: NCI/ADR-RES ovarian

Compound | growth [1] | growth [2] | growth [3] | growth [4] | growth [5] | growth [6] | growth [7] | growth [8] | growth [9] | growth [10] | growth [11] | growth [12] | growth [13] | growth [14] | growth [15] | growth [16] | growth [17] | growth [18] | growth [19]
C=C1C(=O)O[C@H]2[C@H]1CC/C(COC(=O)C(=O)c1cn(C)c3ccc(OC)cc13)=C\CC[C@@]1(C)O[C@@H]21 | -47.2% (active) | -17.4% (active) | -51% (active) | -91.9% (active) | -61.4% (active) | -57.8% (active) | -43.6% (active) | -99.5% (active) | -16.6% (active) | 2.42% (active) | -37.5% (active) | -9.07% (active) | -18.9% (active) | 20.3% | -11.6% (active) | -67.7% (active) | -72.1% (active) | 3.23% (active) | 7.43% (active)
C=C1C(=O)O[C@H]2[C@H]1CC/C(COC(=O)C(=O)c1c[nH]c3ccc(OC)cc13)=C\CC[C@@]1(C)O[C@@H]21 | -60.9% (active) | -4.43% (active) | -48.5% (active) | -96.3% (active) | -56.7% (active) | -67.1% (active) | -56.9% (active) | -98.7% (active) | -28.2% (active) | -2.97% (active) | -35.6% (active) | -24.6% (active) | -30.6% (active) | -12% (active) | 15.8% | -73% (active) | -74.6% (active) | 2.01% (active) | 7.22% (active)
CC1=CN2C(=O)C3C4=C(CCCC4)SC3N=C2CN1c1c(C)cccc1C (configuration not stated) | 116% | 81% | 99.6% | 90.7% | 100% | 96.2% | 81.1% | 92% | 77% | 41.8% | 54.4% | 109% | 94% | 93.3% | 114% | 107% | 93.9% | 103% | 99.6%
COc1ccc(-c2cc(-c3ccc(Nc4nc(Nc5ccc(Cl)cc5)nc(Nc5ccc(Cl)cc5)n4)cc3)nc(N)c2C#N)cc1 | 13.1% | -27.1% (active) | 58.3% | -46.7% (active) | -67.3% (active) | -59.5% (active) | 44.2% | 65.7% | 15.9% | 5.37% (active) | -23.5% (active) | 39.8% | 37% | 14.6% | 104% | 6.53% (active) | -15.5% (active) | 29.2% | 51%
N#Cc1c(N)nn(C(=O)c2ccc(NC(=O)c3ccccn3)cc2)c1-c1ccc(Cl)cc1 | 79.3% | 49.2% | 35% | 54.3% | 24.6% | 12.9% | 26% | 51.1% | 52.9% | 50% | 43.6% | 18.4% | 62.7% | -2.76% (active) | 67.2% | 11.1% | 6.15% (active) | 28.6% | 28.5%
COC1=C(OC)C(=O)C(OC)=C(OC)C1=O | 118% | 102% | 94.9% | 81.2% | 124% | 118% | 98.9% | 77.2% | -24.5% (active) | 94.4% | 102% | 93.4% | 108% | 42.1% | 110% | 101% | 99.3% | 97% | 98%
N#Cc1c(-c2ccccn2)[nH]c(=S)[nH]c1=O | 93.7% | 101% | 112% | 84.6% | 94.3% | 108% | 98.8% | 89.6% | 99.3% | 95.4% | 112% | 109% | 94.6% | 119% | 104% | 110% | 105% | 109% | 109%
CC/C=C1/C(=O)C=C[C@@H]1C/C=C\CCCC(=O)O | 87% | 101% | 79.9% | 103% | 105% | 85.5% | 84.9% | 104% | 9.64% (active) | 20% | 19.9% | 66.5% | 123% | 86.9% | 111% | 114% | 82.2% | 69.1% | 91.5%
